About 83,000 compounds went through this panel and 20% of them were active in at least one assay; those are over-represented in the sample as a whole.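 How to read the values: 0–100, growth inhibition (40 = 60% inhibited); 0, no net growth; -100 to 0, cell death (-40 = 40% of starting cells died; -100 = all dead).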 A number with no mark means an inactive call. Calls of active or inactive are those of the source. The calls were made as follows: active = growth percent below 10; inactive = the rest.

The first assay concerns HCT-15 colon. The experiment in a line: NCI-60 one-dose screen, 48 h (100 = growth as untreated, 0 = no growth, -100 = all killed). Conditions: 10 µM unless noted.
Regarding `Cc1cc2c(-c3nc4ccccc4n3C)c(O)c(O)cc2c(O)c1-c1c(C)cc2c(-c3nc4ccccc4n3C)c(O)c(O)cc2c1O`, the growth is 78.9%.
On the same count and under the same terms, for `COc1ccc2sc(-n3nc4nc5n(c(=O)c4c3N)-c3ccccc3Sc3ccccc3-5)nc2c1` the value was 82.6%; for `CC(=O)Nc1ccc(C(=O)/C=C/c2ccc(N(C)C)cc2)cc1`, 94.1%; for `CCCC(=O)NNc1[nH]c(-c2ccc(OC)cc2)cc1C(=O)OCC`, 100%.
As for `O=C(/C(Br)=C/c1ccccc1)c1ccccc1`, the growth is -21.9% (active).
In the case of `C/C=C(/C)C(=O)OC1C=C(CO)C(=O)C(OC(=O)C(C)(O)C(C)Cl)C1C(C)C` (stereo not given), the growth is -20.7% (active).
Same read-out and setting: as for `CC([C@H]1CC=C2C3CCC4=C[C@@H](N(C)C)CC[C@]4(C)C3CC[C@@]21C)N(C)C` (stereo not given in full), the figure is -20.7% (active); as for `COc1ccc(/C=C2\SC(=O)N(Cc3cc(=O)oc4ccc(OC)cc34)C2=O)cc1`, 89.9%; as for `CCCCCCCCCCCCCCCC[n+]1cccc(C#N)c1`, 13.1%.
As for `COc1ccc2cnc(N)c(C#Cc3cc(C(=O)Nc4ccc(CN5CCN(C)CC5)c(C(F)(F)F)c4)cnc3C)c2c1`, the growth was 43.5%.
For `CCCCCc1ccnc(CC(=O)c2ccc(OC)cc2)c1`, the growth was 99.7%.
With `CCCCCCCCCCCCCCCCCC1=NCCN1CS(=O)(=O)O`, the growth was 41%.
On the same count and under the same terms, for `COc1ccc(OC)c(Cn2cc3c(c2)-c2oncc2CC3)c1` the value was 31.1%; for `CC1Cc2cc(F)ccc2-n2cccc21` (stereo not given), 95%; for `CC/C(=N\Nc1nc2ccccc2n1C)c1ccccn1`, 18.5%.
Same read-out and setting: as for `O=C(CN1C(=O)NC(c2ccccc2)(c2ccccc2)C1=O)c1ccc(N2CCCC2)cc1`, the figure is 64.7%; as for `COc1ccc(-c2nc(N)n(C(=S)Nc3ccccc3)n2)cc1`, 102%; as for `Cc1sc(NC(=O)c2ccc(C(C)(C)C)cc2)c(C(=O)O)c1C`, 45.9%.
As for `C#CCCCCCCC[C@@H]1OC(=O)[C@H]([C@@H](C)CC)NC(=O)[C@H]([C@@H](C)CC)NC(=O)CC(=O)[C@@H]1C`, the growth was 98.2%.
Same read-out and setting: as for `CCOC1=C(Cl)C(=O)C(OCC)=C(Cl)C1=O`, the figure is 107%; as for `Cc1ccc(CC(=O)O)c(C)c1`, 103%; as for `O=C1C(=O)c2ccccc2C(O)=C1CCCc1ccc(Oc2ccccc2)cc1`, 74.1%.
Turning to `CCOc1ccc2nc3ccc(Cl)cc3nc2c1`, the growth is 97.1%.
The same measure, in the same setting: for `CC[n+]1c(C)ccc2cc(C)ccc21` the value was 94.5%.
Turning to `COC(=O)/C(Br)=C/c1c[nH]c2ccc(Br)cc12`, the growth was 76.8%.
Still for that read-out and setting: for `CC(=O)c1ccc2c(c1)c1ccccc1n2C` the value was 102%; for `Cc1ccc([C@@H]2C[C@H](O)Cc3ccccc3N2)s1`, 94.1%; for `COC(=O)/C=C/c1cc(O)c2oc(-c3ccc(O)c(O)c3)c(C(=O)OC)c2c1`, 14.1%.
Take `CCc1c(C)c2ccc(OCC(=O)N=Nc3c(O)[nH]c4ccccc34)c(C)c2oc1=O`: the growth was -15% (active).
For `CC1=C(C)C[C@]2(C(=O)O[C@H]3CCCC[C@@H]32)[S@](=O)C1`, the growth was 112%.
With `CCOC(=O)C1=NN(c2ccccc2)C2=NC(=O)/C(=C\c3cn(-c4ccccc4)nc3-c3cc4ccccc4o3)C(=O)N12`, the growth was 101%.
In the case of `COc1cc2c(/C=C3\C(=O)Nc4ccc(Br)cc43)c(Cl)n(C)c2cc1C`, the growth is 6.8% (active).
In the case of `COc1cc2c(cc1OC)C(Cc1cc(OC)c(OC)cc1[N+](=O)[O-])=NCC2`, the growth is 95.8%.
`COc1ccc(-c2nc(SCC(C)C)nc(Nc3ccc([N+](=O)[O-])cc3)c2C#N)cc1`: the growth was 101%.
Still for that read-out and setting: as for `O=C(/C=C/c1c[nH]c2ccccc12)c1cc2ccccc2o1`, the figure is 83.3%; as for `O=C(CBr)OCc1ccc([N+](=O)[O-])o1`, 93.9%; as for `C/C=C(/C)C(=O)OC1C=C(CO)C(=O)C(OC(=O)C2(C)OC2C)C1C(C)C` (stereo not given), -14.5% (active).
The same measure, in the same setting: as for `O=C(Nc1ccc(Cl)c(Cl)c1)O/N=C\c1c(Cl)ccc([N+](=O)[O-])c1Cl`, the figure is -3.17% (active); as for `Oc1ccc(CN(Cc2ccc(C(F)(F)F)cc2)Cc2ccc(O)c3ncccc23)c2cccnc12`, 20.5%; as for `COc1cc(-c2nc(/C=C3/C(=O)Nc4ccccc43)c3ccccn23)cc(OC)c1OC`, 73.6%.

Another assay relates to HT29 colon. The assay is described as above. The note with it: 10 µM unless noted.
Regarding `Cc1cc2c(-c3nc4ccccc4n3C)c(O)c(O)cc2c(O)c1-c1c(C)cc2c(-c3nc4ccccc4n3C)c(O)c(O)cc2c1O`, the growth is 25.2%.
On the same count and under the same terms, as for `COc1ccc2sc(-n3nc4nc5n(c(=O)c4c3N)-c3ccccc3Sc3ccccc3-5)nc2c1`, the figure is 73.6%; as for `CC(=O)Nc1ccc(C(=O)/C=C/c2ccc(N(C)C)cc2)cc1`, 91.3%.
As to `CCCC(=O)NNc1[nH]c(-c2ccc(OC)cc2)cc1C(=O)OCC`, the growth is 110%.
With `O=C(/C(Br)=C/c1ccccc1)c1ccccc1`, the growth is -66.2% (active).
Still for that read-out and setting: for `C/C=C(/C)C(=O)OC1C=C(CO)C(=O)C(OC(=O)C(C)(O)C(C)Cl)C1C(C)C` (stereo not given) the value was -32.5% (active); for `CC([C@H]1CC=C2C3CCC4=C[C@@H](N(C)C)CC[C@]4(C)C3CC[C@@]21C)N(C)C` (stereo not given in full), -18.3% (active).
On the same count and under the same terms, for `COc1ccc(/C=C2\SC(=O)N(Cc3cc(=O)oc4ccc(OC)cc34)C2=O)cc1` the value was 95.8%; for `CCCCCCCCCCCCCCCC[n+]1cccc(C#N)c1`, 27.1%.
Turning to `COc1ccc2cnc(N)c(C#Cc3cc(C(=O)Nc4ccc(CN5CCN(C)CC5)c(C(F)(F)F)c4)cnc3C)c2c1`, the growth was 13.2%.
The same measure, in the same setting: as for `CCCCCc1ccnc(CC(=O)c2ccc(OC)cc2)c1`, the figure is 70.5%; as for `CCCCCCCCCCCCCCCCCC1=NCCN1CS(=O)(=O)O`, 2.18% (active).
The same measure, in the same setting: for `COc1ccc(OC)c(Cn2cc3c(c2)-c2oncc2CC3)c1` the value was 22.3%; for `CC1Cc2cc(F)ccc2-n2cccc21` (stereo not given), 106%.
For the molecule `CC/C(=N\Nc1nc2ccccc2n1C)c1ccccn1`, the growth was 21.2%.
`O=C(CN1C(=O)NC(c2ccccc2)(c2ccccc2)C1=O)c1ccc(N2CCCC2)cc1`: the growth was 65.3%.
Still for that read-out and setting: as for `COc1ccc(-c2nc(N)n(C(=S)Nc3ccccc3)n2)cc1`, the figure is 99.4%; as for `Cc1sc(NC(=O)c2ccc(C(C)(C)C)cc2)c(C(=O)O)c1C`, 82%; as for `C#CCCCCCCC[C@@H]1OC(=O)[C@H]([C@@H](C)CC)NC(=O)[C@H]([C@@H](C)CC)NC(=O)CC(=O)[C@@H]1C`, 115%.
On the same count and under the same terms, as for `CCOC1=C(Cl)C(=O)C(OCC)=C(Cl)C1=O`, the figure is 101%.
`Cc1ccc(CC(=O)O)c(C)c1`: the growth is 97.2%.
On the same count and under the same terms, for `O=C1C(=O)c2ccccc2C(O)=C1CCCc1ccc(Oc2ccccc2)cc1` the value was 113%; for `CCOc1ccc2nc3ccc(Cl)cc3nc2c1`, 90.5%; for `CC[n+]1c(C)ccc2cc(C)ccc21`, 108%.
The same measure, in the same setting: as for `COC(=O)/C(Br)=C/c1c[nH]c2ccc(Br)cc12`, the figure is 95.3%; as for `CC(=O)c1ccc2c(c1)c1ccccc1n2C`, 91.1%; as for `Cc1ccc([C@@H]2C[C@H](O)Cc3ccccc3N2)s1`, 117%.
`COC(=O)/C=C/c1cc(O)c2oc(-c3ccc(O)c(O)c3)c(C(=O)OC)c2c1`: the growth is 59.8%.
Still for that read-out and setting: as for `CCc1c(C)c2ccc(OCC(=O)N=Nc3c(O)[nH]c4ccccc34)c(C)c2oc1=O`, the figure is -38.6% (active).
With `CC1=C(C)C[C@]2(C(=O)O[C@H]3CCCC[C@@H]32)[S@](=O)C1`, the growth was 95.3%.
Same read-out and setting: as for `CCOC(=O)C1=NN(c2ccccc2)C2=NC(=O)/C(=C\c3cn(-c4ccccc4)nc3-c3cc4ccccc4o3)C(=O)N12`, the figure is 98%; as for `COc1cc2c(/C=C3\C(=O)Nc4ccc(Br)cc43)c(Cl)n(C)c2cc1C`, 7.9% (active).
The same measure, in the same setting: for `COc1cc2c(cc1OC)C(Cc1cc(OC)c(OC)cc1[N+](=O)[O-])=NCC2` the value was 50.9%.
On to `COc1ccc(-c2nc(SCC(C)C)nc(Nc3ccc([N+](=O)[O-])cc3)c2C#N)cc1`, for which the growth is 97.1%.
As for `O=C(/C=C/c1c[nH]c2ccccc12)c1cc2ccccc2o1`, the growth is 98.9%.
Still for that read-out and setting: for `O=C(CBr)OCc1ccc([N+](=O)[O-])o1` the value was 104%; for `C/C=C(/C)C(=O)OC1C=C(CO)C(=O)C(OC(=O)C2(C)OC2C)C1C(C)C` (stereo not given), -60.3% (active).
Still for that read-out and setting: for `O=C(Nc1ccc(Cl)c(Cl)c1)O/N=C\c1c(Cl)ccc([N+](=O)[O-])c1Cl` the value was -73% (active); for `Oc1ccc(CN(Cc2ccc(C(F)(F)F)cc2)Cc2ccc(O)c3ncccc23)c2cccnc12`, 11.3%.
In the case of `COc1cc(-c2nc(/C=C3/C(=O)Nc4ccccc43)c3ccccn23)cc(OC)c1OC`, the growth was 62.5%.

The values above are taken from PubChem BioAssay (NCI).
